The target of test [1] is Lysosomal acid glucosylceramidase (Homo sapiens) (UniProt P04062). The experiment in a line: Glucocerebrosidase-p2 (AID 348; in the data active means potency below about 10 µM; further: potency means the concentration at half of the fitted maximal effect). As to conditions: purified GBA, blue fluorogenic substrate, 40 min. Summed up:
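Normal human glucocerebrosidase (0.2 nM) with blue fluorogenic substrate (80 uM final) in citrate/phosphate pH 5.9 with 10mM sodium taurocholate, 0.01% tween-20; 40 min RT, NaOH/glycine stop; fluorescence Ex 365/Em 440; AC50 from a titration from 0.6 nM upwards.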

Test [2] is described as follows: AP1 Signaling Pathway (AID 357).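 Further: ME-180 reporter cells stimulated with EGF at its EC50 level; on the % scale 0 is the no-effect control and ±100 the full control effect.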 As to conditions: ME-180 AP-1-bla reporter, EGF-induced, beta-lactamase ratio, 5 h; at 7.69 µM (top of the series) unless noted. Summed up:
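Read-out was the 460nm/530nm emission ratio (excitation 405nm) after CCF4 loading for 2.5 hours at room temperature. Cells carried an AP-1-driven beta-lactamase reporter, were stimulated with EC50 EGF plus compound for 5 hours, and AC50 values came from titrations.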

Test [3] in a line: Stat Signaling Pathway (AID 446).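 Further: ME-180 cervical cancer cells given 40 pM IL-6 alongside compound; SIE-controlled beta-lactamase reporter measured as 460/530 nm FRET emission ratio; on the % scale 0 is the no-effect control and ±100 the full control effect.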 The following applies: ME-180 (cervical carcinoma) SIE beta-lactamase reporter, IL-6 stimulated, 5 h; at 7.69 µM (top of the series) unless noted. Summed up: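 Normalization used AC90 stimulation (300 pM IL-6) and AC90 inhibition (125 nM pan-JAK inhibitor at 40 pM IL-6). The underlying signal is SIE-driven beta-lactamase in ME-180 cells after 5 h IL-6 exposure with compound.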

Test [4] deals with Glucocorticoid receptor (Homo sapiens) (UniProt P04150). In words: GR-EFC Redistribution (AID 451; calls by dose curve; further: potency means the concentration at half of the fitted maximal effect). As to conditions: CHO-K1 GR-EFC translocation, beta-gal luminescence, 2 h. The procedure, abridged: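 CHO-K1 cells stably expressing nuclear-localized β-gal enzyme acceptor and GR fused C-terminally to the enzyme donor fragment; ligand-driven nuclear translocation restores β-gal by complementation. Compounds titrated up to 46 uM final, 2 h at 37 °C; luminescence read.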
Glucocorticoid receptor (Homo sapiens), sequence (P04150 whole entry, looked up, the tested form may be a part): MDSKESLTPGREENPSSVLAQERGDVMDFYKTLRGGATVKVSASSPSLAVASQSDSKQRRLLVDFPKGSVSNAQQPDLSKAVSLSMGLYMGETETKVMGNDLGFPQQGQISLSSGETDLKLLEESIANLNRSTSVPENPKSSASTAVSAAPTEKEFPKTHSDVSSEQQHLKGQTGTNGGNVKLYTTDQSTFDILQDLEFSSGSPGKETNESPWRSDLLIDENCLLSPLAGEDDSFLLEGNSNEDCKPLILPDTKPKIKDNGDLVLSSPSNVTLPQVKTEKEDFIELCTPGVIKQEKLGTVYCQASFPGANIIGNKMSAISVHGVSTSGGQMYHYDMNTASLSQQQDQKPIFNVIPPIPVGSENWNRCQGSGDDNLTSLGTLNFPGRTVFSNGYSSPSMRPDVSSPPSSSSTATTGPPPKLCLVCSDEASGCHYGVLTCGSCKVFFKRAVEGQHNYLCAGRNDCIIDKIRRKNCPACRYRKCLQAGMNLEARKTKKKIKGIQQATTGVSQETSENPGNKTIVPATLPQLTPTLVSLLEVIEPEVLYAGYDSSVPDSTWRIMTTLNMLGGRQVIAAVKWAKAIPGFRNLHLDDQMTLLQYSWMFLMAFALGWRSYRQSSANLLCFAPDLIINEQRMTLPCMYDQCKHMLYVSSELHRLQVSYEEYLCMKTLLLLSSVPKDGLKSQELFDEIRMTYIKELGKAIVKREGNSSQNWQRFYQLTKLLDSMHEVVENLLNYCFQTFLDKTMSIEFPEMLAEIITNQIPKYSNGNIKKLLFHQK

Test [5] concerns the target Mitogen-activated protein kinase 10 (Mus musculus) (UniProt Q61831). The experiment in a line: JNK3 AlphaScreen Assay (AID 530).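 Further: kinase came from lysate of stimulated human HepG2 cells; on the % scale 0 is the no-effect control and ±100 the full control effect.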 The following applies: JNK3 lysate, c-Jun phosphorylation; series mostly up to 57.1 µM. The procedure, abridged: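 Biotinylated GST-cJun(1-79) served as substrate for JNK3 in HepG2 lysates stimulated with IL-1beta and TNF-alpha. ATP was 10 uM final, pH 7.6. Ser73 phosphorylation was quantified by AlphaScreen (680 nm excitation).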

Test [6] addresses 3',5'-cyclic-AMP phosphodiesterase 4B (Homo sapiens) (UniProt Q07343). In words: qHTS Assay for Inhibitors of PDE-IV (AID 607; active means well fitted activation curve with a large enough effect in the main read-out, with a control signal flat, not every such curve was filed as active; further: % of control where 0% means no effect). The following applies: HEK293 ACTOne CNG channel cells, membrane potential fluorescence; series mostly up to 22.9 µM. The procedure, abridged: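 HEK293 ACTOne cells with CNG channel (1000/well), endogenous PDE4; membrane potential dye, compounds up to 22.9 uM final. Fluorescence Ex 535/Em 590; RO 20-1724 (100 uM final) as reference.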

A short description of test [7]: qHTS Assay for Lipid Storage Modulators (AID 1519; calls by dose curve). The following applies: Drosophila S3 cells, BODIPY lipid droplet/cell ratio, laser cytometry, cells loaded with oleic acid; for activity change, negative = inhibition: at 57.5 µM (top of the series). Summed up:
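Cells seeded at 5,000 per well were treated with compounds over a concentration series and loaded with oleic acid (400 uM, as added). Lipid droplet fluorescence (488 nm excitation, 500-530 nm channel) was read by laser-scanning cytometry and normalized to 20 uM Triacsin C.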
(In general: qHTS replaces the single test concentration by a dilution series.)

A short description of test [8]: Primary qHTS for small molecule stabilizers of the endoplasmic reticulum resident proteome: Secreted ER Calcium Modulated Protein (SERCaMP) assay (AID 1508630; active means well fitted inhibition curve with a large enough effect; further: on the % scale 0 is the no-effect control and ±100 the full control effect). As to conditions: SH-SY5Y GLuc-SERCaMP (Gaussia luciferase released on ER calcium loss) secretion, thapsigargin, luminescence; series mostly up to 38.4 µM. Summed up: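 The SH-SY5Y reporter protocol was run at 3 concentrations up to 38.3 uM (primary) or 11 concentrations (follow-up): 16 h compound, 100 nM thapsigargin for 4 h, then extracellular luciferase luminescence.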

Test [9] can be described thus: NFAT Signaling Pathway (AID 444). The following applies: Jurkat NFAT-bla M1, carbachol, beta-lactamase ratio, 5 h; at 7.69 µM (top of the series) unless noted. Summed up: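 Jurkat cells carrying an NFAT-driven β-lactamase reporter and co-transfected muscarinic M1 receptor were treated with compound plus carbachol (1 uM final, an EC50 level) for 5 h at 37 °C. CCF4 loading followed for 1 h at RT; 460/530 nm ratio gave %activity.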

[10] abbreviates: measured here: cell count channel max response.
Where [11] appears, read: measured here: lipid channel max response.

The structures appear in SMILES notation. Inconclusive results are not listed. The source made the active and inactive calls. Unless noted, the call rests on the fitted dose curve; in most records, active means well fitted curve in either direction with a large enough effect (not every such curve was filed as active); inconclusive means small, poorly fitted or top-dose-only effect, or another doubt; inactive means flat fitted curve, though single readings scatter.

Lysosomal acid glucosylceramidase (Homo sapiens), sequence (P04062 whole entry, looked up): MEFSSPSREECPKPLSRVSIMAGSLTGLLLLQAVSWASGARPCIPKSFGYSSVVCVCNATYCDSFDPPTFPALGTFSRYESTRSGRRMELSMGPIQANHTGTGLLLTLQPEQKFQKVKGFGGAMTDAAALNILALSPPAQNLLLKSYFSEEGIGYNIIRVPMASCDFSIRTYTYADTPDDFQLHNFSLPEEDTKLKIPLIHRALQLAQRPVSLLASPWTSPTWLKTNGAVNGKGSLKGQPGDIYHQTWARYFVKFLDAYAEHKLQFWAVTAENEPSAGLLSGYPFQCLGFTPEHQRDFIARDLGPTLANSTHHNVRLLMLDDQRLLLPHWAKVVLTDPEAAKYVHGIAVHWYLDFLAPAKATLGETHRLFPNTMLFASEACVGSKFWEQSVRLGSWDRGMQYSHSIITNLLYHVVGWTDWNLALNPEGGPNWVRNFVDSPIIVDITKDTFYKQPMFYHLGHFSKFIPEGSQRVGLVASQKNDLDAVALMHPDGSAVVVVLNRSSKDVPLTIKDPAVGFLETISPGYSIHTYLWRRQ
3',5'-cyclic-AMP phosphodiesterase 4B (Homo sapiens), sequence (Q07343 whole entry, looked up): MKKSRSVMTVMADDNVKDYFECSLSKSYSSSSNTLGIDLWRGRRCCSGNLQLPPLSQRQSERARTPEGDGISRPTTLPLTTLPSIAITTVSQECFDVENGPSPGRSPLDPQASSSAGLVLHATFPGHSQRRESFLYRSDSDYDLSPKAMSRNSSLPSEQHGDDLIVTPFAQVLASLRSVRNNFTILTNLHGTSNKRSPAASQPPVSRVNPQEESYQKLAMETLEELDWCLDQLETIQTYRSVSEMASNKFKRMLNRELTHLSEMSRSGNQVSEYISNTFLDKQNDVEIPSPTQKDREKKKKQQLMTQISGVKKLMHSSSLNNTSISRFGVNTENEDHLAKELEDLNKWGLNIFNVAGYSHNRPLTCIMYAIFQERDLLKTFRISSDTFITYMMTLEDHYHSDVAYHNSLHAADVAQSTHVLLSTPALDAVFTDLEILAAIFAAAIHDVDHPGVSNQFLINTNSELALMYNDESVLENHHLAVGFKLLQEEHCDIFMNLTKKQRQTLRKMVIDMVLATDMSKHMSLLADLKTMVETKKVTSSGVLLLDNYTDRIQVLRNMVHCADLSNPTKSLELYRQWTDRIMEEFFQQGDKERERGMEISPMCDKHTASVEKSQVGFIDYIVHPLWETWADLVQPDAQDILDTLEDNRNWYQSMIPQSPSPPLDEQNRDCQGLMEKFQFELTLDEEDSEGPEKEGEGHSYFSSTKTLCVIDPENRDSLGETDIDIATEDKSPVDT

Turning to `COc1ccc(C(=O)N2CCC3(CCCN(c4ccccc4)C3)CC2)cc1`, the figures for the Potency in test [1] and in test [4] were > 11.4 µM (inactive) and > 46 µM (inactive), respectively. The figures for the activity change, negative = inhibition in [2] and in test [7] were -1.35% (inactive) and -17.3% (inactive), respectively. In addition, the activity, negative = inhibition in [3] was -0.767% (inactive). The Potency result in test [5] and in test [6] was “inactive” each time. The max response in [7] (setting [10]) is 1.98%; in test [7] (setting [11]), -15%. Also, in test [8], the result was inactive.
Consider `COc1ccccc1CN1CC[C@@]2(CCCN(C(=O)c3ccncc3)C2)C1`, for which the Potency in test [1] was > 11.4 µM (inactive). For the same compound, the activity change, negative = inhibition is -11.5% (inactive) in test [2], 3.54% (inactive) in test [9] and 3.67% (inactive) in test [7]. Also, in [3], the activity, negative = inhibition was 0.423% (inactive). Besides, the Potency entry in [5] and in [6] was “inactive” throughout. Further, the max response in test [7] (setting [10]) worked out at 8.53%; in test [7] (setting [11]), 14.1%. In addition, the outcome in test [8] was inactive.
Consider `O=C(c1csnn1)N1CCC2(CCN(Cc3cc(C(F)(F)F)cc(C(F)(F)F)c3)CC2)CC1`, for which the Potency in [1] was > 11.4 µM (inactive); in test [4], > 46 µM (inactive). In addition, the activity change, negative = inhibition in test [2] was 11.5% (inactive); in test [7], 1.96% (inactive). For the same compound, the activity, negative = inhibition in test [3] was 4.05% (inactive). For the same compound, the Potency result in test [5] and in test [6] was “inactive” each time. Further, the max response amounted to 7.55% in test [7] (setting [10]) and 11.7% in [7] (setting [11]). In addition, the result in test [8] was inactive.
As to `O=C(c1cnccn1)N1CCC2(CCN(Cc3ccccc3)CC2)CC1`, the results for the Potency in test [1] and in test [4] were > 11.4 µM (inactive) and > 46 µM (inactive), respectively. Moreover, the values for the activity change, negative = inhibition in test [2] and in [7] were 12.5% (inactive) and 2.37% (inactive), respectively. Also, the activity, negative = inhibition in [3] is -1.26% (inactive). Besides, the Potency entry in [5] and in [6] was “inactive” in each case. Further, the max response in [7] (setting [10]) worked out at 7.12%; in test [7] (setting [11]) it was 14.3%. The outcome in test [8] was inactive.
Consider `COCC(=O)N1CCC2(CC1)CN(c1cccc(-c3ccccc3)c1)C2`, for which the results for the Potency in test [1] and in test [4] were > 11.4 µM (inactive) and > 46 µM (inactive), respectively. Besides, the activity change, negative = inhibition in test [2] is -29.8% (inactive); in test [9], 19.3% (inactive); in [7] it was 3.02% (inactive). The Potency entry in [5] and in test [6] was “inactive” each time. For the same compound, the max response in test [7] (setting [10]) was -3.81%; in test [7] (setting [11]) it was 0.928%. In addition, the result in test [8] was inactive.
Take `CC(=O)N1CCC[C@@]2(CCN(Cc3ccc(C#N)cc3)C2)C1`: the Potency in test [1] was > 11.4 µM (inactive); in test [4] it was > 46 µM (inactive). Further, the values for the activity change, negative = inhibition in [2], in test [9] and in test [7] were -11.7% (inactive), 2.49% (inactive) and 2.62% (inactive), respectively. Moreover, the Potency result in test [5] and in test [6] was “inactive” in each case. For the same compound, the max response was 7.32% in test [7] (setting [10]) and 8.41% in test [7] (setting [11]). Further, in [8], the outcome was inactive.
`COCC(=O)N1CCC2(CCCN(Cc3ccc(C#N)cc3)C2)CC1`: the figures for the Potency in [1] and in test [4] were > 11.4 µM (inactive) and > 46 µM (inactive), respectively. In addition, the results for the activity change, negative = inhibition in test [2] and in test [7] were 12.6% (inactive) and 4.66% (inactive), respectively. The activity, negative = inhibition in test [3] is 1.68% (inactive). Further, the Potency entry in test [5] and in test [6] was “inactive” throughout. Also, the max response was -1.66% in [7] (setting [10]) and 3.44% in test [7] (setting [11]). The outcome in test [8] was inactive.

For the origin of these results see PubChem BioAssay (NCATS).
